Z-score data for twelve compounds are collected here from PubChem BioAssay.

Values without a mark were called inactive. Activity calls are given as the source filed them.

A short description of the experiment: plasmodial surface anion channel blockers, osmotic lysis – cell-based, P. falciparum Indochina, OD700, 2 h, primary screen (AID 1155).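 Further: lysis reports solute entry through the parasite surface anion channel PSAC.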 Conditions: P. falciparum Indochina infected erythrocytes, higher = more signal, called active from +8 up or from −8 down.
With `COC(=O)C1(Cc2ccccc2)C=C2C(=C(C(C)C)C(=O)C2C)CN1` (configuration not stated), the z-score was 0.326.
Consider `Cc1c(NC(=O)/C(C#N)=C/C=C/c2ccccc2[N+](=O)[O-])c(=O)n(-c2ccccc2)n1C`, for which the z-score was 0.548.
`[N-]=[N+]=NCc1ccccc1C[C@@]1(C(=O)NCCN2CCOCC2)N=C(c2ccc(OCCCO)cc2)O[C@@H]1c1ccccc1N=[N+]=[N-]`: the z-score is 27.4 (active).
As for `C[n+]1ccc(CCCO)cc1`, the z-score was -0.0234.
Regarding `CN1C(=O)C2C=CC(C(O)c3c(F)cccc3Cl)N(Nc3ccccc3)C2C1=O` (configuration not stated), the z-score is 0.733.
With `C=C[C@@H](C)[C@H](OC(=O)Nc1ccc(SC)cc1)c1ccc(OCCO)cc1` the figure was 12 (active); with `CC(C)C(O)C1C=CC2C(=O)N(C)C(=O)C2N1N(c1ccccc1)c1ccccc1` (configuration not stated), 0.167; with `O=C1c2ccccc2[C@](Cc2ccccc2I)(C(=O)NCc2ccccc2)[C@H](c2ccc(CO)cc2)N1C1CCCCC1`, 0.105.
Consider `CC(=O)n1cc(C(O)C2C=CC3C(=O)N(Cc4ccccc4)C(=O)C3N2n2cnnc2)c2ccccc21` (configuration not stated), for which the z-score was 2.31.
On to `COc1cc2c(cc1OC)CN(C(=O)[C@H]1[C@@H]3C(=O)O[C@@H](c4ccccc4)[C@@H](c4ccccc4)N3[C@@H](c3ccc(OCCO)cc3)[C@]13C(=O)Nc1ccc(C#CC4(O)CCCCCC4)cc13)CC2`, for which the z-score was 2.15.
For the compound `O=c1cccc(-c2ccc(C(F)(F)F)cc2)o1`, the z-score was 3.36.
`COc1ccc(C(O)C2C=CC3C(=O)N(Cc4ccccc4)C(=O)C3N2n2cnnc2)c2ccccc12` (configuration not stated): the z-score was -0.11.
